Data from PubChem BioAssay (NCATS).
Records with an inconclusive call do not appear. Activity calls are given as the source filed them. Unless noted, calls follow the shape of the dose curve; as a rule, active = well fitted curve in the direction sought with a large enough effect; inconclusive = small, poorly fitted or top-dose-only effect, or another doubt; inactive = no such curve, though single readings can be large; an effect the other way counts as inactive or inconclusive.

How the values were obtained:
[1] = S16 Schwann cell PMP22 intronic element beta-lactamase assay (AID 624044; calls by dose curve;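 also: 0% = DMSO and -100% = potassium clavulanate positive control; nearly all actives have a fitted effect of over 15% in size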)
Method in brief: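 Beta-lactamase reporter under a PMP22 intronic regulatory element in stable S16 rat Schwann cells; 24 h compound exposure. 460 nm blue signal normalized between DMSO (0%) and potassium clavulanate, with 535 nm FRET tracking viability; curves classed by r2 and response.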

[2] = qHTS assay for small molecule activators of the p53 signaling pathway (AID 651743; active = well fitted activation curve with a large enough effect in the signal ratio, not every such curve was filed as active; the % refers to the signal ratio; also: % of control where 0% means no effect); settings: HCT-116 p53RE-bla, beta-lactamase FRET ratio, 16 h; activation: stronger effect = higher value
Method in brief: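 A beta-lactamase reporter under p53 response element control, stably carried by HCT-116 cells, reported pathway activation. Test compounds were applied for 16 hours at 37 C, and fluorescence was measured 2 hours after adding the B/G FRET substrate.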

[3] = qHTS assay for small molecule activators of the nuclear factor-kappa B (NF-kB) signaling pathway (AID 651749; active = well fitted activation curve with a large enough effect in the signal ratio; the % refers to the signal ratio; also: % of control where 0% means no effect); settings: NF-kB-bla ME-180 cells, beta-lactamase FRET ratio, 16 h; stronger effect = higher value
Method in brief: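 FRET-based beta-lactamase detection in ME-180 cells reports NF-kB response-element-driven transcription following overnight (16 hr) compound treatment.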

[4] = qHTS assay for small molecule disruptors of the mitochondrial membrane potential - 1 hr assay (AID 651754; calls by dose curve; also: % is scaled to controls: 0 for no effect and ±100 for the full control effect; nearly all actives have a fitted effect of over 35% in size)
Method in brief: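 In this qHTS format, a 1 hr compound treatment of HepG2 cells precedes Mito-MPS staining, and membrane potential is judged from aggregate (red) against monomer (green) fluorescence intensity.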

[5] = qHTS assay for small molecule disruptors of the mitochondrial membrane potential - 5 hr assay (AID 651755; calls by dose curve; also: % is scaled to controls: 0 for no effect and ±100 for the full control effect; nearly all actives have a fitted effect of over 40% in size)
Method in brief: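 Membrane-potential dye readout: red aggregate (540 ex/590 em) versus green monomer (490 ex/535 em) fluorescence after 30 min dye loading, following 5 hr compound exposure at 37C of overnight-plated HepG2 cells.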

[6] = biological target: Tumor necrosis factor (Homo sapiens) (UniProt P01375); test: qHTS assay to identify small molecules that stimulate Tumor Necrosis Factor-alpha (TNF-alpha) secretion (AID 651757; active = well fitted curve in the direction sought with a large enough effect in the signal ratio; the % refers to the signal ratio; also: potency is read from the fitted curve at half-maximal effect)
Tumor necrosis factor (Homo sapiens), sequence (P01375 whole entry, looked up): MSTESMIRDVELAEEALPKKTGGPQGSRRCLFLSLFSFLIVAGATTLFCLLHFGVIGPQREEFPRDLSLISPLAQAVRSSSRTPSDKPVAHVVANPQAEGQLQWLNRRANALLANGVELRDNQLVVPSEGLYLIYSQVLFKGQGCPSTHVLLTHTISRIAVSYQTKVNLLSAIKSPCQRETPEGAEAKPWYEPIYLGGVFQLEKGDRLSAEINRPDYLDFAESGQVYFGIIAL
Method in brief: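 Using 3000 THP-1 cells per well, compounds and controls were applied for 17 hrs at 37 C. Detection followed with two labeled anti-TNF-alpha antibodies (cryptate donor, XL665 acceptor) for 3 hr at room temperature, measured by TR-FRET.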

[7] = qHTS assay for environmental chemicals that activate the Aryl hydrocarbon Receptor (AhR) signaling pathway (AID 651777); settings: 1A2-DRE human hepatoma cells, luciferase, 24 h; activation: stronger effect = higher value; also: % of control where 0% means no effect; nearly all actives have a fitted effect of over 15% in size
Method in brief: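 Measured luciferase activity, read 30 min after One-Glo addition at room temperature, from human hepatoma cells bearing a dioxin response element–CYP1A2 promoter reporter and exposed to compound for 24 hr at 37 C.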

[8] = biological target: Peroxisome proliferator-activated receptor alpha (Homo sapiens) (UniProt Q07869); test: qHTS assay for small molecule agonists of the peroxisome proliferator-activated receptor alpha (PPARalpha) signaling pathway (AID 651778); settings: PathHunter PPARalpha complementation, chemiluminescence, 6 h; stronger effect = higher value; also: % of control where 0% means no effect
Peroxisome proliferator-activated receptor alpha (Homo sapiens), sequence (Q07869 whole entry, looked up): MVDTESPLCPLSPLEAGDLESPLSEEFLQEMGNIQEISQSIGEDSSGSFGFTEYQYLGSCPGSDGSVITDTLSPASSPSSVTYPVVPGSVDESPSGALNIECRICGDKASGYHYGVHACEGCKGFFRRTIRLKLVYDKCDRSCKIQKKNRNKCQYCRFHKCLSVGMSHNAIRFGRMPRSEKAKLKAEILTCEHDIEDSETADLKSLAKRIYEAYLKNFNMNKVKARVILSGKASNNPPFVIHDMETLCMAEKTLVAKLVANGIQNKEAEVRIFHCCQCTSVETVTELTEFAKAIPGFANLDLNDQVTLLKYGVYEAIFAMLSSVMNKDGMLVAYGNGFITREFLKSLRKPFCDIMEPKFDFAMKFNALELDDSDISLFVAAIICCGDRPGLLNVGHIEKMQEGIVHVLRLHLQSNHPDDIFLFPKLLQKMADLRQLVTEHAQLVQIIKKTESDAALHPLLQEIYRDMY
Method in brief: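 Chemiluminescence from complemented enzyme reported PPARalpha activation in cells after 6 hr of compound treatment at 37 C. The detection reagent was incubated for 60 min at room temperature, and compounds were scored as agonists.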

[9] = qHTS assay for small molecule agonists of the antioxidant response element (ARE) signaling pathway measured by Nrf2-dependant transcriptional activity (AID 720636; active = well fitted curve in the direction sought with a large enough effect in the repeat runs; an effect the other way counts as inactive or inconclusive;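 also: HepG2 cells with an ARE-driven luciferase reporter; % of control where 0% means no effect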)
Method in brief: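 In HepG2 cells engineered with an Nrf2-responsive luciferase gene, ARE induction was quantified as luminescence after 16 hr compound treatment at 37 C.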

[10] = qHTS assay for small molecule antagonists of the retinoid-related orphan receptor gamma (ROR-gamma) signaling pathway - cell viability counter screen (AID 720652; active = well fitted curve in the direction sought with a large enough effect in the repeat runs; an effect the other way counts as inactive or inconclusive;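 also: CHO reporter cells with doxycycline-induced ROR-gamma expression; compound exposure lasted 16 hr before ATP read; % is scaled to controls: 0 for no effect and ±100 for the full control effect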)
Method in brief: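 ATP-based viability readout in the ROR-gamma reporter CHO cells after 16 hr compound exposure under doxycycline induction.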

[11] = qHTS assay for small molecule agonists of the antioxidant response element (ARE) signaling pathway measured by Nrf2-dependant transcriptional activity - cell viability counter screen (AID 720653; active = well fitted curve in the direction sought with a large enough effect in the repeat runs; an effect the other way counts as inactive or inconclusive; also: % is scaled to controls: 0 for no effect and ±100 for the full control effect); settings: ARE-bla HepG2 viability, CellTiter-Glo ATP luminescence, 16 h; stronger effect = lower value
Method in brief: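 Cytotoxicity counter screen: intracellular ATP quantified by CellTiter-Glo luminescence in the same ARE-bla HepG2 plates, after 16 h compound exposure and a 2 h beta-lactamase substrate step.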

[12] = qHTS assay for cell viability of HEK293 cells (AID 743288); settings: ATP luminescence (CellTiter-Glo), 18 h, stronger effect = lower value; also: % is scaled to controls: 0 for no effect and ±100 for the full control effect; nearly all actives have a fitted effect of over 50% in size
Method in brief: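 ATP luminescence (CellTiter-Glo) reports metabolically competent cell number after parental HEK293 cells, 2,000/well, were treated with DMSO-dissolved compounds for 18 h at 37 C; reagent incubation 30 min, room temperature.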

[13] = qHTS assay for cell viability of the p53RE-bla HCT-116 cell line (AID 743292); also: % is scaled to controls: 0 for no effect and ±100 for the full control effect; nearly all actives have a fitted effect of over 55% in size
Method in brief: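 Intracellular ATP of p53RE-bla HCT-116 cells measured by luciferase luminescence following 16 h compound incubation at 37 C; DMSO-only wells served as vehicle controls.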

[14] = qHTS to identify inhibitors of the type 1 interferon - major histocompatibility complex class I in skeletal muscle: primary screen against the NCATS Mechanism Interrogation Plate v5.0 (MIPE) Libary (AID 1347411);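 also: plate controls were vehicle for no effect and reference inhibitor for full effect; nearly all actives have a fitted effect of over 65% in size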
Method in brief: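 IFN-beta-driven (4 ng/ml) HLA-B-HiBit expression in CRISPR-tagged C25cl48 myoblasts; compounds 11-pt, 1:3, max 46 uM, 24 hr exposure; lytic NanoLuc complementation luminescence.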

[15] = Primary qHTS for inhibitors of nuclear receptor binding SET domain protein 2 (NSD2) in an isogenic RCH-ACV NSD2 p.E1099K mutant (9B) (AID 1645876); also: % is scaled to controls: 0 for no effect and ±100 for the full control effect; nearly all actives have a fitted effect of over 70% in size
[16] = biological target: Glutathione peroxidase 1 (Homo sapiens) (UniProt P07203); test: Primary qHTS Assay for Inhibitors of Recombinant Selenoprotein Glutathione Peroxidase 1 (GPX1) (AID 1845191); also: % is scaled to controls: 0 for no effect and ±100 for the full control effect; nearly all actives have a fitted effect of over 65% in size
Glutathione peroxidase 1 (Homo sapiens), sequence (P07203 whole entry, looked up): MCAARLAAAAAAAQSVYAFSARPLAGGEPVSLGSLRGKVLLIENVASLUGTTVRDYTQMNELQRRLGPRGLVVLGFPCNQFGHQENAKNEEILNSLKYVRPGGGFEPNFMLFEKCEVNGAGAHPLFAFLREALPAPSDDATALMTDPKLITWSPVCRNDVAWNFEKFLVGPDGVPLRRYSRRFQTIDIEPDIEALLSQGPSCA
Method in brief: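 NADPH consumption tracked by fluorescence at 340/450 nm between t=0 and t=15 min, room temperature. Final mix: 10 nM GPX1, 100 nM glutathione reductase, 1 mM GSH, 0.5 mM NADPH, 0.5 mM cumene hydroperoxide, 0.01% BSA; 30 min compound–enzyme preincubation.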

[17] = qHTS drug screen for cell cycle checkpoint inhibitors in PARPi-resistant BRCA-mutant ovarian cancer cell lines. (AID 1963452; calls by dose curve); settings: PEO1/OlaR viability, CellTiter-Glo luminescence, 96 h, stronger effect = lower value
Method in brief: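 PEO1, PEO4 and PEO1/OlaR ovarian cancer cells, 600 per well, exposed 96 h at 37C to a dilution series. Viability read by CellTiter-Glo luminescence, normalized to DMSO and empty wells; activity summarized as Z-AUC.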

[18] = qHTS profiling for inhibitors of Plasmodium falciparum proliferation (AID 504749);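 also: 0% = DMSO vehicle and full inhibition = artemisinin control; nearly all actives have a fitted effect of over 60% in size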; settings: P. falciparum in erythrocytes, SYBR Green DNA, 72 h; at 28.7 µM (top of the series); parasite line A
Method in brief: (§1)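 In a 72 h erythrocytic culture (37 C, humidified, 5% CO2) at 2.5% hematocrit and 0.3% starting parasitemia, compounds were tested; SYBR Green I in detergent lysis buffer stained parasite DNA overnight.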

7G8 = test: as above; settings: P. falciparum in erythrocytes, SYBR Green DNA, 72 h; series mostly up to 28.7 µM
Method in brief: as §1

AA1029 = test: as above; settings: P. falciparum in erythrocytes, SYBR Green DNA, 72 h; series mostly up to 28.7 µM
Method in brief: as §1

AS120 = test: as above; settings: P. falciparum in erythrocytes, SYBR Green DNA, 72 h; series mostly up to 28.7 µM
Method in brief: as §1

ATS189 = test: as above; settings: P. falciparum in erythrocytes, SYBR Green DNA, 72 h; series mostly up to 28.7 µM
Method in brief: as §1

ATS95 = test: as above; settings: P. falciparum in erythrocytes, SYBR Green DNA, 72 h; series mostly up to 28.7 µM
Method in brief: as §1

C2A = test: as above; settings: P. falciparum in erythrocytes, SYBR Green DNA, 72 h; series mostly up to 28.7 µM
Method in brief: as §1

CP185 = test: as above; settings: P. falciparum in erythrocytes, SYBR Green DNA, 72 h; series mostly up to 28.7 µM
Method in brief: as §1

CP191 = test: as above; settings: P. falciparum in erythrocytes, SYBR Green DNA, 72 h; series mostly up to 28.7 µM
Method in brief: as §1

CP192 = test: as above; settings: P. falciparum in erythrocytes, SYBR Green DNA, 72 h; series mostly up to 28.7 µM
Method in brief: as §1

CP194 = test: as above; settings: P. falciparum in erythrocytes, SYBR Green DNA, 72 h; series mostly up to 28.7 µM
Method in brief: as §1

CP201 = test: as above; settings: P. falciparum in erythrocytes, SYBR Green DNA, 72 h; series mostly up to 28.7 µM
Method in brief: as §1

CP203 = test: as above; settings: P. falciparum in erythrocytes, SYBR Green DNA, 72 h; series mostly up to 28.7 µM
Method in brief: as §1

CP211 = test: as above; settings: P. falciparum in erythrocytes, SYBR Green DNA, 72 h; series mostly up to 28.7 µM
Method in brief: as §1

CP217 = test: as above; settings: P. falciparum in erythrocytes, SYBR Green DNA, 72 h; series mostly up to 28.7 µM
Method in brief: as §1

CP237 = test: as above; settings: P. falciparum in erythrocytes, SYBR Green DNA, 72 h; series mostly up to 28.7 µM
Method in brief: as §1

CP238 = test: as above; settings: P. falciparum in erythrocytes, SYBR Green DNA, 72 h; series mostly up to 28.7 µM
Method in brief: as §1

CP247 = test: as above; settings: P. falciparum in erythrocytes, SYBR Green DNA, 72 h; series mostly up to 28.7 µM
Method in brief: as §1

CP250 = test: as above; settings: P. falciparum in erythrocytes, SYBR Green DNA, 72 h; series mostly up to 28.7 µM
Method in brief: as §1

C[C@@H]1[C@H](O)[C@@H](C)/C=C/C=C/C=C/C=C/C=C/C=C/C=C/[C@H](O[C@@H]2O[C@H](C)[C@@H](O)[C@H](N)[C@@H]2O)C[C@@H]2O[C@](O)(C[C@@H](O)C[C@@H](O)[C@H](O)CC[C@@H](O)C[C@@H](O)CC(=O)O[C@H]1C)C[C@H](O)[C@H]2C(=O)O
active: Potency [6] 42.2 µM
1.65: Z-AUC ([17]; measured here: PEO1 parental Z-AUC)
1.61: Z-AUC ([17]; measured here: PEO4 Z-AUC)
inactive: outcome [1] | activation [2] 0.804% | activation [3] -0.187% | Potency [4] | Potency [5] | activation [7] 0.282% | max response [8] 6.84% | outcome [9] | outcome [10] | max response [11] -15.2% | max response [12] -1.04% | Potency [13] | Potency [14] | Potency [15] | Potency [16] | Z-AUC [17] 1.47 | activity, negative = inhibition [18] -1.42% | Potency (7G8) | Potency (AA1029) | Potency (AS120) | Potency (ATS189) | Potency (ATS95) | Potency (C2A) | Potency (CP185) | Potency (CP191) | Potency (CP192) | Potency (CP194) | Potency (CP201) | Potency (CP203) | Potency (CP211) | Potency (CP217) | Potency (CP237) | Potency (CP238) | Potency (CP247) | Potency (CP250)
